DT40 TDP1 no CPT: qHTS for Inhibitors of human tyrosyl-DNA phosphodiesterase 1 (TDP1): qHTS in cells in absence of CPT; DT40 Tdp1-/- hTDP1 cells, no CPT, ATP luminescence, 48 h; Potency, µM (top dose mostly 46.2 µM), inactives show at the top dose activity change, negative = growth inhibition, most hits filed as inhibitors; hit rate 15% among 420,000; AID 686978, 2013; further: potency means the concentration at half of the fitted maximal effect; nearly all actives have a fitted effect of over 55% in size
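DT40 Tdp1-/-;hTDP1 cells, no CPT (DMSO vehicle only), 400 cells/well; compounds pin-transferred; ≥48 hr, 37 °C; CellTiter-Glo 30 min RT dark, luminescence read.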
TDP1 cell CPT: DT40-hTDP1 cell growth loss with CPT; chicken DT40 Tdp1-/-;hTDP1 cells + 20 nM CPT, ATP luminescence, 48 h; Potency, µM (top dose mostly 46.2 µM), inactives show top-dose activity change, negative = growth inhibition, most hits filed as inhibitors; hit rate 12% among 420,000; further: potency means the concentration at half of the fitted maximal effect; nearly all actives have a fitted effect of over 55% in size
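Chicken DT40 Tdp1-/- cells complemented with human TDP1, 400 cells/well, exposed to compounds plus 20 nM camptothecin for at least 48 h at 37 C; viability read as ATP content by CellTiter-Glo luminescence.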
IL-1B inflam inh: inhibitors of inflammasome signaling (IL-1 beta secretion); THP-1 LPS/ATP IL-1B secretion, AlphaLISA, 16 h; active compounds read low; activity change, % at 57.5 µM; hit rate 4.7% among 360,000; AID 743279; in the data active means activity change below about -50%; inconclusive means mostly about -30% to -49%
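THP-1 cells pretreated 1 hr with compounds (up to 57.5 uM final), then stimulated with LPS (250 ng/mL final) plus ATP (1.25 mM final); secreted IL-1B measured by AlphaLISA after 16 hr, decreased signal indicating inhibition.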
HT1080 IDH1KD tx: HT-1080 IDH1 knockdown cell toxicity (counter line) | HT-1080 IDH1 knockdown viability, ATP luminescence, 48 h | Potency, µM (doses to about 46.1 µM), without a hit: at the top dose activity, negative = toxicity, actives largely listed as cytotoxic | hit rate 2% among 360,000 | AID 686971;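 further: potency means the concentration at half of the fitted maximal effect; 0% = DMSO wells and -100% = cell-free medium wells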
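Knockdown cells (IDH1KD HT-1080) received compounds 2 h after plating at 750 cells/well and were kept 48 h at 37 °C in 5% FBS RPMI. A CellTiter-Glo luminescence read gave % activity for curve fitting.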
HT1080-NT tox: kills 2HG-producing HT-1080-NT fibrosarcoma cells | HT-1080-NT fibrosarcoma viability, CellTiter-Glo ATP luminescence, 48 h | Potency, µM (highest dose often 46.1 µM), inactives show top-dose activity, negative = less viability, hits mostly cytotoxic | hit rate 1.6% among 360,000 | AID 686970;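 further: NT is the 2HG producing partner of a matched IDH1 knockdown line; potency means the concentration at half of the fitted maximal effect; 0% = DMSO-treated cells and -100% = media-only wells without cells; nearly all actives have a fitted effect of over 55% in size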
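Read-out is CellTiter-Glo luminescence after 10 minutes at room temperature, following 48 hours' compound treatment of HT-1080-NT cells (750 cells/well, RPMI, 5% FBS, 37 degrees C).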
uPA generation: blocks generation of uPA at the cell surface. cell surface uPA generation assay, qHTS. Potency, µM (series often up to 38.3 µM), inactives show at the top dose activity change, negative = inhibition, most hits filed as inhibitors. hit rate 0.31% among 330,000; active means well fitted inhibition curve with a large enough effect; inconclusive means small, poorly fitted or top-dose-only effect; inactive means no such curve, though single readings can be large or run the other way; tested in mouse RAW 264.7 cells; further: potency means the concentration at half of the fitted maximal effect; nearly all actives have a fitted effect of over 55% in size
Numbers without * were called inactive; i = inactive; ? = inconclusive; nt = not tested or not shown; [ ] = remark or other dose. An excerpt weighted towards active compounds, which were near 19% of everything screened. Unless noted, the call rests on the fitted dose curve; in most records, active means well fitted curve in the direction sought with a large enough effect; inconclusive means small, poorly fitted or top-dose-only effect, or another doubt; inactive means no such curve, though single readings can be large; an effect the other way counts as inactive or inconclusive. Unless noted, on the % scale 0 is the no-effect control and ±100 the full control effect.

SMILES	DT40 TDP1 no CPT	TDP1 cell CPT	IL-1B inflam inh	HT1080 IDH1KD tx	HT1080-NT tox	uPA generation
COC(=O)c1ccccc1NC(=O)CN(C)S(=O)(=O)c1ccc(OC)c(C)c1	?	23.1µM*	12.8	-20.3%	-8.1%	nt
Cn1c(N)c(C(=O)COC(=O)/C=C/c2ccc(Cl)cc2Cl)c(=O)n(C)c1=O	16.4µM*	?	-13.3	-1.4%	1.8%	-6.4%
COc1cc(NC(=O)c2cccc(S(=O)(=O)N3CCCCC3)c2)cc(OC)c1OC	?	23.1µM*	-2.1	-8.0%	-6.4%	-3.1%
COc1ccc2c(c1)CCc1cnc(-n3ncc(C(=O)NCCCN4CCOCC4)c3C)nc1-2	?	-2.3%[9.04 µM]	nt	nt	nt	nt
O=C(CSc1nnc(-c2ccc(S(=O)(=O)N3CCCC3)cc2)o1)NCc1ccccc1	18.4µM*	23.1µM*	5.1	-9.0%	-25.5%	-12.2%
CCOC(=O)C1CCN(C(=O)c2cc3cc(C)ccc3[nH]2)CC1	?	-6.5%	23.9	6.7%	5.9%	-4.8%
Cn1c(=O)c(=O)n(C)c2cc(N3CCCC3)c(NS(=O)(=O)c3ccc(F)cc3)cc21	11.7%	-6.6%	-6.8	-9.3%	-2.5%	-4.5%
COc1ccccc1N(C1=NCCCS1)S(=O)(=O)c1ccc(C(C)(C)C)cc1	23.1µM*	20.6µM*	-8.8	-3.3%	-4.3%	-3.0%
CCOc1ccccc1NC(=O)C(OC(=O)c1ccccc1O)c1ccccc1 (stereo not drawn)	?	?	-11.5	11.3%	7.8%	-6.8%
Cc1ccc(/C=C/c2onc(C)c2S(=O)(=O)N2CCC(C(=O)NCC(C)c3ccccc3)CC2)cc1 (stereo not drawn)	-23.5%	?	nt	nt	nt	nt
Cc1noc(C)c1COC(=O)C1CCN(S(=O)(=O)c2ccc(F)cc2)CC1	0.4%	-14.5%	-0.5	12.6%	5.3%	-0.8%
Cc1ccc(NC(=O)c2ccc(F)c(S(=O)(=O)N3CCc4ccccc4C3)c2)cc1F	23.1µM*	?	nt	nt	nt	nt
CCO[C@@H]1O[C@H](C(COCc2ccccc2)OCc2ccccc2)[C@H](OCc2ccccc2)[C@H]1O (stereo partly drawn)	?	11.4µM*	nt	nt	nt	nt
Cc1ccc(NC(=O)c2ccc(F)c(S(=O)(=O)N3CCOCC3)c2)cc1F	?	?	?	?	?	-24.2%
CCOc1ccc(NC(=O)CC2C(=O)N(c3ccc(Cl)cc3)C(=O)N2Cc2cccs2)cc1 (stereo not drawn)	13µM*	?	nt	nt	nt	nt
C/C=C(/C)C(=O)O[C@@H]1[C@H](OC(C)=O)c2c(ccc3ccc(=O)oc23)OC1(C)C	16.4µM*	?	-0.5	-7.3%	-2.1%	4.7%
O=S(=O)(Cc1ccccc1)Nc1cccc(F)c1	?	23.3%	-2.8	10.3%	3.2%	-3.5%
OCCCNc1nc(-c2ccc(Cl)cc2)nnc1-c1ccc(Br)cc1	20.6µM*	23.1µM*	-78.4*	?	?	-5.5%
COc1ccc(C(=O)C[n+]2ccc(Cl)c3ccc(Cl)cc32)cc1	7.94µM*	7.94µM*	nt	nt	nt	nt
Cc1noc(C)c1-c1nccc(-n2ccnc2)n1	-2.5%	3.7%	nt	nt	nt	nt
CCN(CC)S(=O)(=O)c1cc(NC(=O)C2CSC3(C)CCC(=O)N23)ccc1C (stereo not drawn)	-29.8%	?	14.7	6.7%	5.4%	-4.6%
c1ccc(-c2nnc(-c3ccccn3)nn2)nc1	?	14.6µM*	3.3	-13.4%	-8.7%	-5.1%
O=C(Nc1ccccc1C(=O)N1CCN(Cc2ccccc2)CC1)c1ccccc1	-10.4%	3.5%	i	4.1%	-1.5%	1.2%
Cc1cccc(CCNC(=O)C2CC(O)CN2C(=O)Nc2ccccc2)c1 (stereo not drawn)	0.2%	-2.7%	5.4	0.3%	-3.9%	nt
Cc1ccc(NS(=O)(=O)c2cccc(C(=O)Nc3cccnc3)c2)c(C)c1	14.6µM*	?	-25.0	-0.1%	-7.7%	2.4%
SMILES	DT40 TDP1 no CPT	TDP1 cell CPT	IL-1B inflam inh	HT1080 IDH1KD tx	HT1080-NT tox	uPA generation
Cc1ccc(NC(=O)COC(=O)C(NS(=O)(=O)c2ccc(Cl)cc2)C(C)O)cc1C (stereo not drawn)	?	25.9µM*	?	0.6%	1.0%	-5.3%
Cc1cccc(NC(=O)CSc2c(C)cnc3c2c(=O)n(C)c(=O)n3C)c1C	?	-5.0%	nt	nt	nt	nt
Cc1ccc(S(=O)(=O)C(CNC(=O)C(=O)NCCc2ccc(F)cc2)c2cccs2)cc1 (stereo not drawn)	16.4µM*	?	nt	nt	nt	nt
Cc1cc(C(=O)NCC2CCC3(CCN(Cc4cc(F)ccc4F)CC3)O2)n(C)n1 (stereo not drawn)	?	-12.3%[9.04 µM]	nt	nt	nt	nt
O=C(CC1CCCC1)N1CCN(S(=O)(=O)c2c(F)cccc2F)CC1	-29.0%	-0.3%	90.7	4.4%	4.3%	nt
COc1ccc(C(=O)N(CC2CCCO2)C(C(=O)NC2CCCC2)c2ccc(Cl)cc2)cc1OC (stereo not drawn)	18.4µM*	?	1.7	-1.6%	-4.2%	1.8%
Cc1cc(/C=N/n2cnnc2)c(C)n1-c1ccccc1	-10.2%	-24.7%	25.2	3.4%	-0.8%	-5.6%
Nn1c(-c2ccccc2)nc2ccccc2c1=O	-3.1%	-0.9%	19.0	3.0%	0.3%	4.8%
CCn1c(CCNC(=O)c2cccs2)nnc1SCC(=O)Nc1nc(-c2ccccc2)cs1	10.3µM*	16.4µM*	-29.5	-6.3%	1.5%	-0.9%
COCCn1c(SC(C)C(=O)Nc2ccc(Cl)cn2)nnc1-c1ccncc1 (stereo not drawn)	-7.7%	9.5%	35.5	8.0%	16.2%	8.3%
COc1cc(C(=O)NCC2CCCO2)ccc1OCc1ccc(Cl)cc1Cl (stereo not drawn)	?	?	-86.0*	-10.0%	-16.8%	-1.4%
Cc1cnc2nc(-c3ccccc3)ccc2c1	?	?	0.0	-24.2%	-28.2%	nt
CCN(CC)C(=O)Oc1ccc2oc(=O)cc(-c3cc4cccc(OC)c4o3)c2c1	-27.3%	?	-64.7*	1.7%	15.0%	-2.3%
O=C(CCCOc1ccccc1)Nc1ccc(Cl)cn1	-10.7%	-5.4%	-2.3	7.9%	6.4%	-3.0%
Cn1c(=O)c(=O)n(C)c2cc(S(=O)(=O)N3CCCC3C(=O)Nc3ccc(F)cc3)ccc21 (stereo not drawn)	-7.2%	12.1%	0.0	-1.4%	6.0%	6.4%
CCC(C)NC(=O)C1CCC(CNS(=O)(=O)c2ccc3c(c2)CC(C)N3C(C)=O)CC1 (stereo not drawn)	-8.8%	?	28.3	18.4%	7.9%	2.1%

Screening data: PubChem, National Center for Advancing Translational Sciences (NCATS)
